Drawing on PubChem BioAssay, this text covers composite z-score and z-score for 17 molecules.

Molecules are shown by their SMILES. The source made the active and inactive calls.

The test system of test [1] is Plasmodium falciparum Sir2 (PF13_0152, Sir2A). Kind of test: Plasmodium falciparum Sir2A binding compounds – biochemical, small-molecule microarray, 635 nm fluorescence, primary screen (AID 1098).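 Further: score merges spot fluorescence intensity with its signal-to-noise ratio.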 The settings on record: fluorescence 635 nm, higher = more signal.
Test [2] can be described thus: probe aDKK1 binding to arrayed compounds – biochemical, biotinylated probe, 635/667 nm fluorescence, primary screen (AID 1099).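 Further: score merges 667nm spot fluorescence with signal to noise across triplicate slides; reference of the scale not given here.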 Conditions: small-molecule microarray, higher = more signal.
Test [3] can be described thus: probe aCHRDL2 binding to arrayed compounds – biochemical, biotinylated probe, 635/667 nm fluorescence, primary screen (AID 1100). Conditions: small-molecule microarray, higher = more signal.
Test [4] is described as follows: change in splice reporter luminescence, either direction, cell-based, HEK293, spliceosome inhibition project, primary screen (AID 1101).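 Further: HEK293 cells carrying a splicing-competent luciferase reporter gene; test concentration not given here.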 The settings on record: HEK293 splicing luciferase reporter, 24 h, higher = more signal, called active from +8 up or from −8 down.
Test [5] has as its target Fibroblast growth factor 10 (Homo sapiens) (UniProt O15520). Kind of test: compounds binding fibroblast growth factor 10 – biochemical, small-molecule microarray, 635 nm fluorescence, primary screen (AID 1102). The settings on record: FGF10 binding, fluorescence 635 nm, higher = more signal.
In test [6] the test system is glycogen synthase kinase-3 (GSK3A per assay name; protocol says GSK3B). Kind of test: compounds binding glycogen synthase kinase-3 – biochemical, small-molecule microarray, 635 nm fluorescence, GSK3A, primary screen (AID 1103). Further: the record names both GSK3A and GSK3B. Conditions: fluorescence 635 nm, higher = more signal.
The target in test [7] is Epidermal growth factor receptor (Homo sapiens) (UniProt P00533). The experiment in a line: compounds binding epidermal growth factor receptor – biochemical, small-molecule microarray, 635 nm fluorescence, primary screen (AID 1104).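 Further: score merges 667 nm emission intensity with spot signal to noise over triplicate slides.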 The settings on record: EGFR binding, higher = more signal.
Test [8] addresses Follistatin-related protein 3 (Homo sapiens) (UniProt O95633). Kind of test: compounds binding follistatin-related protein 3 – biochemical, small-molecule microarray, 635 nm fluorescence, primary screen (AID 1105).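 Further: score merges emission near 667 nm and signal to noise per printed spot across three slides.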 Conditions: FSTL3 binding, higher = more signal.
In test [9] the target is Dickkopf-related protein 1 (Homo sapiens) (UniProt O94907). The experiment in a line: small molecules binding DKK1 protein – biochemical, small-molecule microarray, 635 nm fluorescence scan, primary screen (AID 1106).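 Further: score merges emission near 667 nm with signal to noise over three replicate slides.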 The settings on record: higher = more signal.
In test [10] the test system is Inhibin beta A chain (activin A). Kind of test: small molecules binding activin A – biochemical, small-molecule microarray, 635 nm fluorescence scan, primary screen (AID 1107).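 Further: mouse activin A protein probed at 4.33 µg/mL on printed slides; score merges bound-protein fluorescence near 667 nm with spot signal-to-noise.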 The settings on record: INHBA, higher = more signal.

Dickkopf-related protein 1 (Homo sapiens), sequence (O94907 whole entry, looked up): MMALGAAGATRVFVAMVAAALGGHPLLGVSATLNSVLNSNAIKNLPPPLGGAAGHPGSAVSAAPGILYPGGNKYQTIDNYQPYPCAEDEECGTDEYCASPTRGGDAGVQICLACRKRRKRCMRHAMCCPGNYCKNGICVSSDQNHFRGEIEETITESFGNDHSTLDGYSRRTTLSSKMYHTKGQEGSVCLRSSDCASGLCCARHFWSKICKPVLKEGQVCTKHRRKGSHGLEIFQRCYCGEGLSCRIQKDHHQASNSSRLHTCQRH
Fibroblast growth factor 10 (Homo sapiens), sequence (O15520 whole entry, looked up): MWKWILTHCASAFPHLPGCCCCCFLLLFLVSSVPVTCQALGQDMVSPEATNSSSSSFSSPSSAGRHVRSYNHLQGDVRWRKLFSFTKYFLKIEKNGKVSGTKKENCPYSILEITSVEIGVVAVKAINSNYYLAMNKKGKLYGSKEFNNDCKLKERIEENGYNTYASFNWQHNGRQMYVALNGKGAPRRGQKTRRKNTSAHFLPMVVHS
Follistatin-related protein 3 (Homo sapiens), sequence (O95633 whole entry, looked up): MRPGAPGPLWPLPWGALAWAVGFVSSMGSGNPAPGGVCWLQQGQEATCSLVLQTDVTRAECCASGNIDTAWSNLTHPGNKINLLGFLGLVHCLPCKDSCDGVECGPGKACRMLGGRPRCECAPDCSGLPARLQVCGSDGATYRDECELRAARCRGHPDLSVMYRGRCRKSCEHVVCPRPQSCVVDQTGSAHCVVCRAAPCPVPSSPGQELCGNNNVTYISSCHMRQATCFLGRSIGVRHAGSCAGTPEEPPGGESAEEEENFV
Epidermal growth factor receptor (Homo sapiens), sequence (P00533 whole entry, looked up): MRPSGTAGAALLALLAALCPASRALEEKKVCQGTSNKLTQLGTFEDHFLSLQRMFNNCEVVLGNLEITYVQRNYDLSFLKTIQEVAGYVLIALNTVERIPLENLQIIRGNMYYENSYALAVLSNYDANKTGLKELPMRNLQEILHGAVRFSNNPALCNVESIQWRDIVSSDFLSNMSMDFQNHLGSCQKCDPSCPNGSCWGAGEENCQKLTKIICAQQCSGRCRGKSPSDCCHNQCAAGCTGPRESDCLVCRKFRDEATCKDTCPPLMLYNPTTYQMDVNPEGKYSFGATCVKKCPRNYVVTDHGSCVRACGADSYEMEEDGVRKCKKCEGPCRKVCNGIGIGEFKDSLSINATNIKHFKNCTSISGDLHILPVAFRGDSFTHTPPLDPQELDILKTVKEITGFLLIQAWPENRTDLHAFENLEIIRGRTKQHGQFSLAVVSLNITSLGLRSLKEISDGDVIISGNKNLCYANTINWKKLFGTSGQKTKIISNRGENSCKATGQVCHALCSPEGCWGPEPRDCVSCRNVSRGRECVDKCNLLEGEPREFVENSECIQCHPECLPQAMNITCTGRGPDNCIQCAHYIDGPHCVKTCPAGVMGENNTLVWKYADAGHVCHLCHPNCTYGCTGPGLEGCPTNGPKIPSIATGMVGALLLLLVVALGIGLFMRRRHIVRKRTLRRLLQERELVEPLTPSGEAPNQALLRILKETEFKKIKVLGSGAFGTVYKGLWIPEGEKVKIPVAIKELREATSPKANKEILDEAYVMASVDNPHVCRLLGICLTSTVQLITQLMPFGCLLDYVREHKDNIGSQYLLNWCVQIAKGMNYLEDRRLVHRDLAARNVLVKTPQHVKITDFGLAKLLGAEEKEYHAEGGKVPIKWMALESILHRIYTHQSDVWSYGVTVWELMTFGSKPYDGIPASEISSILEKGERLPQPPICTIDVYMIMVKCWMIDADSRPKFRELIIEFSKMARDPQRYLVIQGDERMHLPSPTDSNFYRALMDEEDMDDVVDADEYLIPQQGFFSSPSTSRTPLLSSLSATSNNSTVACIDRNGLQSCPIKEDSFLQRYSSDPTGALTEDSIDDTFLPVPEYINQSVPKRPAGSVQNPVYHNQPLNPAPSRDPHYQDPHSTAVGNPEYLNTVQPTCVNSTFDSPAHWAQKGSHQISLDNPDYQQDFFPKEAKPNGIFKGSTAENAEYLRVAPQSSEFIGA

For `Cc1ccc(S(=O)(=O)N[C@@H]2COC(=O)CC=C[C@@H](C)[C@H](NS(=O)(=O)c3ccc(C)cc3)COC(=O)[C@H](C)NC(=O)CC=C[C@H]2C)cc1`, the composite z-score is -0.267 in test [1]; -0.472 in test [2]; -0.684 in test [3]; -0.0861 in test [5]; -0.0951 in [6]; 0.0994 in [7]. Besides, the composite z-score is 0.129 in test [8], 0.123 in test [9] and 1.27 in [10]. Moreover, the z-score in test [4] is -0.294 (inactive).

As to `CCN1C(=O)[C@H]2[C@H]3[C@H](O)[C@H](O)CC(=NO[C@@H](C)c4cc(-c5c(C)cc(C)cc5C)no4)[C@@H]3CC[C@H]2C1=O`, the composite z-score in [1] was 0.808; in [2] it was 0.101; in [3], -0.239; in test [5], 0.841; in [6] it was 1.24; in [7] it was 0.451. The composite z-score is 1.18 in test [8], 0.647 in test [9] and -0.989 in [10]. The z-score in test [4] is -0.111 (inactive).

Turning to `COC(=O)[C@H](C)NC(=O)CC=C[C@@H](C)[C@@H]1C=C[C@H](O)[C@@H](CO)O1`, the composite z-score in test [1] was 0.141; in test [2], -0.607; in test [3], -1.28; in [5], 0.6; in test [6], 0.902; in test [7], 0.643. Moreover, the composite z-score is 0.948 in test [8], 1.3 in [9] and 0.229 in test [10]. The z-score in test [4] was 0.386 (inactive).

With `O=C1C=C[C@@H](O)[C@@H]2[C@@H]3C(=O)N(c4cccc(Oc5ccccc5)c4)C(=O)[C@@H]3CC[C@@H]12`, the composite z-score is 0.378 in test [1]; -0.147 in [2]; -0.597 in test [3]; 0.322 in test [5]; 0.499 in test [6]; 0.386 in test [7]. Also, the composite z-score in test [8] was 0.438; in test [9], 0.503; in test [10] it was -0.0914. For the same molecule, the z-score in test [4] was -0.856 (inactive).

In the case of `COc1ccc(COC(=O)NN=C2C[C@@H](O)[C@@H](O)[C@@H]3[C@@H]4C(=O)N(C5CCCCC5)C(=O)[C@@H]4CC[C@@H]23)cc1`, the composite z-score in test [1] was -0.123; in test [2] it was 0.202; in test [3], 1.38; in test [5] it was -0.28; in test [6], -0.145; in [7] it was -0.583. The composite z-score in test [8] is -0.248; in test [9], -0.88; in test [10], 0.105. In addition, the z-score in test [4] is 0.299 (inactive).

On to `C[C@H]1C=CCC(=O)OC[C@H](C)C(=O)N2CCC[C@H]2C(=O)OC1`, for which the composite z-score is 1.01 in test [1]; -0.235 in test [2]; -1.53 in [3]; 1.47 in [5]; 1.29 in test [6]; 1.73 in [7]. The values for the composite z-score in test [8], in [9] and in test [10] were 1.48, 2.11 and -0.626, respectively. In addition, the z-score in test [4] is -0.0436 (inactive).

As to `C=CC[C@@H]1C=C[C@H](Oc2ccc(C)cc2)[C@@H](COC(=O)NCc2cccc3ccccc23)O1`, the composite z-score in test [1] was 0.45; in test [2] it was -0.129; in test [3] it was 0.0944; in test [5], 0.575; in [6] it was -0.224; in test [7], -0.156. In addition, the composite z-score in test [8] amounted to 0.201; in test [9] it was 0.142; in test [10], 1.03. The z-score in test [4] is -0.566 (inactive).

Turning to `COC(=O)CC=C[C@@H](C)[C@@H](C=NOC[C@@H](O)COCc1ccco1)OC`, the composite z-score in [1] is 1.05; in [2] it was -0.589; in [3] it was -1.34; in test [5] it was -0.469; in [6], 0.149; in test [7], -0.446. Also, the composite z-score in test [8] was -0.0313; in test [9], 1.15; in test [10], 0.533. Also, the z-score in test [4] is -0.485 (inactive).

Turning to `CC(C)[C@H](NC(=O)OC(C)(C)C)[C@@H](O)CC(=O)C(C)(C)C`, the composite z-score in test [1] is 0.447; in [2], -0.268; in [3], -0.428; in [5], 0.159; in test [6], -0.191; in test [7] it was 0.327. The values for the composite z-score in [8], in test [9] and in test [10] were 0.29, 0.513 and -0.0828, respectively. In test [4], the z-score was -0.275 (inactive).

On to `COC(=O)[C@@H]1CC[C@H](C)[C@@H](c2ccc(C)cc2)N1C(=O)c1ccc(C=NOC[C@@H](O)[C@H]2O[C@@H]3OC(C)(C)O[C@@H]3[C@H]2O)cc1`, for which the composite z-score in test [1] is 0.402; in test [2] it was 0.0861; in test [3] it was -0.357; in test [5], 0.696; in test [6], 0.479; in [7], 0.54. Further, the composite z-score in test [8] stood at 0.543; in [9], 0.595; in test [10], 0.101. In test [4], the z-score is 0.569 (inactive).

Take `CO[C@@H]1COC(=O)[C@@H]2CCCN2C(=O)[C@@H](C)COC(=O)CCC[C@H]1C`: the composite z-score in [1] is 0.877; in test [2], -0.331; in [3] it was -0.624; in test [5] it was 0.981; in test [6] it was 0.561; in [7], 0.38. For the same molecule, the figures for the composite z-score in test [8], in test [9] and in test [10] were 0.621, 0.661 and -0.751, respectively. The z-score in [4] was -1.27 (inactive).

Regarding `CCN1C(=O)[C@H]2[C@H]3[C@H](O)[C@H](O)CC(=NOC[C@@H](O)[C@H]4O[C@@H]5OC(C)(C)O[C@@H]5[C@H]4O)[C@@H]3CC[C@H]2C1=O`, the composite z-score in test [1] is 1.03; in test [2], -0.242; in test [3], -0.461; in test [5] it was 0.203; in test [6], -0.246; in [7] it was 0.227. Moreover, the figures for the composite z-score in [8], in [9] and in [10] were 0.24, 0.284 and 0.46, respectively. Further, in test [4], the z-score is 0.217 (inactive).

With `CC(C)(C)N1C(=O)[C@H]2[C@H]3[C@H](O)[C@H](O)CC(=NOC[C@@H](O)COCc4ccco4)[C@H]3CC[C@H]2C1=O`, the composite z-score in test [1] is 0.732; in test [2], 0.486; in [3], 0.708; in test [5] it was 0.207; in test [6] it was -0.274; in [7], -0.284. The composite z-score in test [8] is -0.28; in test [9], -0.0956; in test [10] it was 0.0091. Further, the z-score in [4] is 1.13 (inactive).

For the molecule `CC(C)=NOC[C@@H](O)[C@H]1O[C@@H]2OC(C)(C)O[C@@H]2[C@H]1O`, the composite z-score in [1] is 0.231; in test [2] it was -0.0464; in test [3], -0.364; in [5] it was 0.392; in [6], 0.892; in [7], 0.487. Moreover, the composite z-score in test [8] came out at 0.434; in test [9], 0.58; in test [10] it was 0.5. For the same molecule, the z-score in [4] is 0.211 (inactive).

Take `COCCNC(=O)OCC1CCCC2(CC(OC(=O)NCc3cccc4ccccc34)CC(CCC(=O)N[C@@H](C)C(=O)OC)O2)O1` (stereo not given in full): the composite z-score is 0.798 in [1]; -0.252 in [2]; -0.589 in [3]; 1.06 in [5]; 1.22 in test [6]; 0.709 in test [7]. For the same molecule, the composite z-score is 0.781 in [8], 0.735 in test [9] and -0.0341 in test [10]. Besides, in [4], the z-score was -0.674 (inactive).

For the molecule `COc1ccc(COC(=O)NN=C2C[C@@H](O)[C@@H](O)[C@@H]3[C@@H]4C(=O)N(Cc5ccccc5)C(=O)[C@@H]4CC[C@@H]23)cc1`, the composite z-score is 0.0233 in [1]; -0.12 in [2]; -0.249 in [3]; 0.193 in test [5]; 0.256 in test [6]; 0.375 in test [7]. Besides, the values for the composite z-score in test [8], in test [9] and in test [10] were 0.253, 0.227 and -0.0039, respectively. Also, in test [4], the z-score was -0.221 (inactive).

`COC(=O)[C@@H]1CC[C@H](C)[C@@H](c2ccc(Br)cc2)N1C(=O)C(F)(F)F`: the composite z-score is -0.324 in test [1]; -0.215 in [2]; -0.174 in test [3]; -0.329 in test [5]; -0.657 in [6]; 0.0496 in test [7]. Moreover, the results for the composite z-score in test [8], in test [9] and in [10] were -0.324, -0.144 and 0.237, respectively. Moreover, the z-score in [4] is -0.0429 (inactive).
